A short description of test [1]: E. coli DRC41 culture turbidity changes, primary screen, E. coli filamentation inducer project, strain DRC41, OD650, 48 h (AID 1152).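 Also: E. coli MC1000 strain DRC41 lacking acrAB efflux pump and sulA.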 The settings on record: E. coli DRC41 (acrAB sulA), higher = more signal, called active from +8 up or from −8 down.
The nature of test [2]: small-molecule binders of probe aLefty1, primary screen, biochemical, small-molecule microarray, 635/667 nm fluorescence (AID 1153).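 Also: score merges spot fluorescence with signal-to-noise ratio from the scanned slide images.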 Conditions: higher = more signal.
A short description of test [3]: PSAC antagonists in infected red cells, primary screen, cell-based, P. falciparum Indochina, OD700, 1 h (AID 1154). Conditions: P. falciparum Indochina infected RBC osmotic lysis, higher = more signal, called active from +8 up or from −8 down.
Test [4] is described as follows: PSAC antagonists in infected red cells, primary screen, cell-based, P. falciparum Indochina, OD700, 2 h (AID 1155).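 Also: lysis reports solute entry through the parasite surface anion channel PSAC; channel blockers reduce lysis of infected cells.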 The settings on record: P. falciparum Indochina infected erythrocytes, osmotic lysis OD700; higher = more signal, called active from +8 up or from −8 down.
Test [5] is described as follows: osmotic lysis modulators in infected erythrocytes, primary screen, PSAC antagonist project, cell-based, P. falciparum Indochina, OD700, 3 h (AID 1156). The settings on record: higher = more signal, called active from +8 up or from −8 down.
Test [6] can be described thus: PSAC antagonists in infected red cells, primary screen, cell-based, P. falciparum Indochina, OD700, 18 h (AID 1157). The settings on record: P. falciparum Indochina infected erythrocytes, osmotic lysis OD700, 18 h; higher = more signal, called active from +8 up or from −8 down.
Test [7] can be described thus: modulators of S6 phosphorylation in cells, primary screen, cell-based, A549, cytoblot, luminescence, serum-stimulated (AID 1158).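 Also: serum-stimulated A549 lung adenocarcinoma cells; signal is phosphorylated S6 detected by cytoblot immunostaining with HRP secondary.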 Conditions: A549 phospho-S6 cytoblot, 5 h, higher = more signal.
Test [8] addresses NADPH oxidase 2 (Homo sapiens) (UniProt P04839). As to the kind of experiment: NOX2-dependent H2O2 signal modulators, primary screen, NOX inhibitor project, cell-based, HEK293-NOX2, PMA-stimulated, Amplex Red fluorescence (AID 1159). Also: test concentration not given here. The settings on record: 45 min, higher = more signal, called active from +8 up or from −8 down.
The target in test [9] is NADPH oxidase 4 (Homo sapiens) (UniProt Q9NPH5). As to the kind of experiment: NOX4-dependent H2O2 signal modulators, primary screen, NOX inhibitor project, cell-based, HEK293-NOX4, tetracycline-induced, Amplex Red fluorescence (AID 1160). Conditions: 45 min, higher = more signal, called active from +8 up or from −8 down.
Test [10] concerns the target NADPH oxidase 5 (Homo sapiens) (UniProt Q96PH1). As to the kind of experiment: NOX5-dependent H2O2 signal modulators, primary screen, NOX inhibitor project, cell-based, HEK293-NOX5, Amplex Red fluorescence (AID 1161). The settings on record: HEK293-NOX5, ionomycin, 45 min, higher = more signal.
A short description of test [11]: A549 cell viability effects, profiling panel, calcein-AM fluorescence, 48 h, basal (AID 1162). Also: test concentration not given here. Conditions: higher = more signal.
A short description of test [12]: adipocyte viability effects, profiling panel, cell-based, 3T3-L1 adipocytes, calcein-AM fluorescence, 48 h, basal (AID 1163). Also: test concentration not given here. Conditions: 3T3-L1 adipocytes viability, higher = more signal.
Test [13] can be described thus: HepG2 cell viability effects, profiling panel, calcein-AM fluorescence, 48 h, basal (AID 1164). Also: test concentration not given here. Conditions: higher = more signal.
The nature of test [14]: MM1S cell viability effects, profiling panel, calcein-AM fluorescence, 48 h, basal (AID 1165).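 Also: viability of MM1S multiple myeloma cells under basal unstimulated conditions; test concentration not given here.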 Conditions: higher = more signal.
Test [15] in a line: basal RPMI8226 viability, no added stimulus, profiling panel, cell-based, calcein-AM fluorescence, 48 h, PK04 Diversity Set (AID 1166).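 Also: cells grown under basal conditions without added stimulus; test concentration not given here.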 The settings on record: RPMI8226 myeloma viability, higher = more signal.
Test [16] is described as follows: basal HepG2 mitochondrial membrane potential changes, profiling panel, cell-based, JC-1 fluorescence, 24 h, 100 nL compound (AID 1167). Also: test concentration not given here. The settings on record: higher = more signal.
Test [17] can be described thus: basal 3T3-L1 adipocyte mitochondrial potential changes, profiling panel, cell-based, JC-1 fluorescence, 3T3-L1 adipocytes, 24 h, 100 nL compound (AID 1168). Also: test concentration not given here. Conditions: JC-1 mitochondrial fluorescence, higher = more signal, called active from +8 up or from −8 down.
Test [18] in a line: basal RPMI8226 mitochondrial membrane potential changes, profiling panel, cell-based, JC-1 fluorescence, 24 h, 100 nL compound (AID 1169). Also: test concentration not given here. Conditions: RPMI8226 myeloma, JC-1 mitochondrial potential fluorescence, higher = more signal.
A short description of test [19]: basal MM1S mitochondrial membrane potential changes, profiling panel, cell-based, JC-1 fluorescence, 24 h, 100 nL compound (AID 1170). Also: test concentration not given here. The settings on record: higher = more signal.
The nature of test [20]: A549 lung cancer cell viability effects, profiling panel, resazurin fluorescence, 24 h, PK04 Diversity Set (AID 1171). Also: test concentration not given here. The settings on record: higher = more signal, called active from +8 up or from −8 down.

We go through 8 compounds from PubChem BioAssay.

Activity calls are given as the source filed them.

NADPH oxidase 5 (Homo sapiens), sequence (Q96PH1 whole entry, looked up): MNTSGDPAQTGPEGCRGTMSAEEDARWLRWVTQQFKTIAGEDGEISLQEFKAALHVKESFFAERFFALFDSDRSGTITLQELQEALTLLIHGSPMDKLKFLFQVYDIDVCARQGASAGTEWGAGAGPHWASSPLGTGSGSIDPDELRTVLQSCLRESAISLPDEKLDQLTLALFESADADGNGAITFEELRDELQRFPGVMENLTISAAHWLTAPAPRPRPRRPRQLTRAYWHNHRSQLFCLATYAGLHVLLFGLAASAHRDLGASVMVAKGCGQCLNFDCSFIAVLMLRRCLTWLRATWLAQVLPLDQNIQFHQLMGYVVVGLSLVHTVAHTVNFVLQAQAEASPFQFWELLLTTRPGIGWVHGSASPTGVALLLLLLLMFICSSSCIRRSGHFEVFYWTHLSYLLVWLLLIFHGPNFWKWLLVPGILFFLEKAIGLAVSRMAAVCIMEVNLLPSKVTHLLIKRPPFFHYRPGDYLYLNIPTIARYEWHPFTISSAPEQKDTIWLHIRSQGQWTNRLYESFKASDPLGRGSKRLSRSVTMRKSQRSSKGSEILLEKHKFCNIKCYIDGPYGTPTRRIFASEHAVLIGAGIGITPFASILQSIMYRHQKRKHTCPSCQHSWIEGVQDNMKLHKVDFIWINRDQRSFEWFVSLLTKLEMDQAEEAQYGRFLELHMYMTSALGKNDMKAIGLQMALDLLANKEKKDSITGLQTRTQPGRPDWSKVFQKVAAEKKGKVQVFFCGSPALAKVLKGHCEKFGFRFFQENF
NADPH oxidase 2 (Homo sapiens), sequence (P04839 whole entry, looked up): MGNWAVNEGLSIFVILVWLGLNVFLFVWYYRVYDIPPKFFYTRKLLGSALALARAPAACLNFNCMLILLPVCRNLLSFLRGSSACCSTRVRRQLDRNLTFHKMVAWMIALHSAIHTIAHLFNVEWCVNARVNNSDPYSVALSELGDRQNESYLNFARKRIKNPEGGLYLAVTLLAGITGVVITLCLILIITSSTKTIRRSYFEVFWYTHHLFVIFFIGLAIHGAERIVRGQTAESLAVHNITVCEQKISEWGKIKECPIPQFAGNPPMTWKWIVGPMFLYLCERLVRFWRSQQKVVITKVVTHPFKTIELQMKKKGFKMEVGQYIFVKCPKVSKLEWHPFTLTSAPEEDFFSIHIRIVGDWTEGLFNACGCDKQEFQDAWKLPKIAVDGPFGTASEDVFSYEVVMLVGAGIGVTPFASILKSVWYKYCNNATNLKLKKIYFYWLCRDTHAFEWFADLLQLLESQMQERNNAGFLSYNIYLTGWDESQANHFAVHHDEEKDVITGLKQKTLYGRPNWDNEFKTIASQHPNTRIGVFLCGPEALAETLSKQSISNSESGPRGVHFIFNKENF
NADPH oxidase 4 (Homo sapiens), sequence (Q9NPH5 whole entry, looked up): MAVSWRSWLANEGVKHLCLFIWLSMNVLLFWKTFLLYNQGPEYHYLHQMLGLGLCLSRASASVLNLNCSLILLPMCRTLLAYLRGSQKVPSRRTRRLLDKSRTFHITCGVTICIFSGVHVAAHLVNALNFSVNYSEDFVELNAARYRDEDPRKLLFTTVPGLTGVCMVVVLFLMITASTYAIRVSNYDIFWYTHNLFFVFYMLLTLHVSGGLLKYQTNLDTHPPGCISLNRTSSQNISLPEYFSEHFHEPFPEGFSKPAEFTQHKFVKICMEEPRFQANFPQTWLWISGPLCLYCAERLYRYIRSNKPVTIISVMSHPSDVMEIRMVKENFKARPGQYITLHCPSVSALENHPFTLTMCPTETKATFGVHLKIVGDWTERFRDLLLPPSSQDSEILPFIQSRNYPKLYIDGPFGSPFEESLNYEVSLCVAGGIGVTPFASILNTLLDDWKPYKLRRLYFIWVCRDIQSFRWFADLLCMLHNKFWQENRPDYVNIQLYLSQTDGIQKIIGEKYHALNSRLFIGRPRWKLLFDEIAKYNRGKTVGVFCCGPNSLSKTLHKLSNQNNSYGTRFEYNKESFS

In the case of `CC(C)OC(=O)CC(=O)CC(O)c1cccc([N+](=O)[O-])c1` (stereo not given), the z-score is 1.27 (inactive) in [1]; 3.27 (inactive) in test [3]; 0.79 (inactive) in [4]; -1.39 (inactive) in [5]; -0.295 (inactive) in test [6]; 2.1 in test [7]. The z-score in test [8] was -0.068 (inactive); in [9] it was 0.147 (inactive); in test [10], 0.435; in test [11], 1.07; in test [12], 0.804; in [13], 0.729. Besides, the z-score in test [14] was 1.21; in test [15] it was 0.0484; in test [16], -0.524; in [17], -0.718 (inactive); in test [18], 0.193; in test [19], -1.38. The z-score in [20] was 0.0126 (inactive). Also, the composite z-score in test [2] was 0.318.
As to `COC(=O)c1cccc([C@H]2OC(=CC(=O)OC(C)C)C[C@@H](c3cccc(C(=O)OC)c3)O2)c1`, the z-score in test [1] is -0.576 (inactive); in test [3], 18.5 (active); in test [4], 3.17 (inactive); in test [5] it was 0.487 (inactive); in test [6] it was 0.683 (inactive); in [7] it was 0.0055. In addition, the z-score in test [8] was -0.679 (inactive); in test [9], -1.6 (inactive); in test [10], -2.04; in test [11] it was -0.921; in test [12], 0.229; in [13] it was -0.248. For the same compound, the z-score in test [14] is -3.15; in test [15], -1.64; in test [16] it was -0.571; in test [17] it was -1.52 (inactive); in test [18], -1.08; in [19], -2.76. In [20], the z-score is -0.0417 (inactive). For the same compound, in test [2], the composite z-score stood at 0.635.
With `CC(C)=C1C(=O)C(c2ccccc2)=C2CN3C(=O)N(CCc4ccccc4)C(=O)[C@]3(C)[C@H]21`, the z-score in test [1] is -2.52 (inactive); in test [3], 28.2 (active); in test [4], 24.2 (active); in test [5], 1.63 (inactive); in test [6], 1.62 (inactive); in test [7] it was -0.832. Moreover, the z-score was -1.16 (inactive) in test [8]; -1.55 (inactive) in test [9]; -0.718 in [10]; 0.559 in test [11]; -0.342 in [12]; 0.302 in test [13]. Also, the z-score in [14] was -2.06; in [15] it was -3.46; in test [16], 1.87; in test [17] it was -1.43 (inactive); in [18], -0.879; in test [19], -1.66. Moreover, the z-score in test [20] was -0.337 (inactive). This compound yielded a composite z-score in [2] of 0.298.
For the compound `[N-]=[N+]=NCc1ccccc1[C@@H]1OC(c2ccc(OCCCO)cc2)=N[C@]1(Cc1ccccc1N=[N+]=[N-])C(=O)NCC(O)CO` (stereo not given in full), the z-score was 0.553 (inactive) in test [1]; 20.2 (active) in test [3]; 5.06 (inactive) in test [4]; 1.09 (inactive) in test [5]; 1.1 (inactive) in [6]; -0.0256 in test [7]. Moreover, the z-score in test [8] is -0.868 (inactive); in test [9], 0.704 (inactive); in [10] it was 1.5; in test [11] it was -0.619; in test [12] it was 0.0728; in test [13], -0.326. Also, the z-score in test [14] is -1.78; in test [15] it was -1.57; in test [16] it was -0.686; in test [17] it was 0.265 (inactive); in [18] it was -1.2; in [19], -0.6. For the same compound, in [20], the z-score is -1.09 (inactive). For the same compound, the composite z-score in test [2] was found to be 1.31.
On to `COCCOC(=O)N1C(=O)[C@@]2(c3cc(C#CC4(O)CCCCCC4)ccc31)[C@H](c1ccc(O)cc1)N1[C@H](c3ccccc3)[C@H](c3ccccc3)OC(=O)[C@H]1[C@@H]2C(=O)N1CCCCCCC1`, for which the z-score in test [1] was 0.341 (inactive); in test [3], 1.13 (inactive); in test [4], 0.928 (inactive); in [5] it was 0.0786 (inactive); in test [6], 0.166 (inactive); in test [7], -0.363. Also, the z-score was 1.61 (inactive) in [8]; 0.0838 (inactive) in [9]; 1.41 in test [10]; 0.717 in test [11]; -0.854 in test [12]; 0.98 in [13]. Further, the z-score in [14] was -0.615; in test [15], -1.83; in test [16] it was -0.442; in test [17], -0.943 (inactive); in test [18], -1.01; in test [19] it was 0.0446. The z-score in test [20] is -0.178 (inactive). Further, the composite z-score in test [2] was found to be 1.08.
For the compound `CN(C)CCCNC(=O)[C@@]1(Cc2ccccc2I)c2ccccc2C(=O)N(C2CCCCC2)[C@H]1c1ccc(CO)cc1`, the z-score is -2.04 (inactive) in test [1]; 2.37 (inactive) in [3]; -0.0009 (inactive) in [4]; -2.34 (inactive) in test [5]; -0.456 (inactive) in test [6]; -2.25 in [7]. In addition, the z-score in test [8] is -9.9 (active); in test [9], -4.06 (inactive); in [10], -3.65; in test [11] it was -4.29; in test [12], -0.546; in test [13], -5.11. Moreover, the z-score is -3.78 in test [14]; -4.34 in [15]; -2.13 in test [16]; 2.14 (inactive) in [17]; -1.01 in test [18]; -2.49 in test [19]. For the same compound, the z-score in test [20] is -6.91 (inactive). Besides, the composite z-score in test [2] was 0.482.
Consider `COCCOC(=O)N1C(=O)[C@@]2(c3cc(C#CCCO)ccc31)[C@H](c1ccccc1OCCO)N1[C@H](c3ccccc3)[C@H](c3ccccc3)OC(=O)[C@H]1[C@@H]2C(N)=O`, for which the z-score is 1.46 (inactive) in test [1]; 20.3 (active) in test [3]; 4.04 (inactive) in [4]; 0.633 (inactive) in [5]; 0.934 (inactive) in test [6]; 0.868 in test [7]. Moreover, the z-score was 1.81 (inactive) in [8]; 0.552 (inactive) in [9]; -0.302 in test [10]; 0.49 in test [11]; 1.8 in test [12]; -0.112 in test [13]. The z-score in test [14] is -1.49; in test [15], -4.2; in [16] it was 0.446; in [17], 1 (inactive); in test [18], -1.22; in test [19], -1.12. Besides, the z-score in [20] is -0.0131 (inactive). Further, the composite z-score in test [2] was -0.278.
Take `O=C1C[C@]2(c3ccc([N+](=O)[O-])cc3)C(=O)N(C3CC3)c3cc(CO)ccc3[C@H]2N1C1CCCCC1`: the z-score in test [1] was -0.348 (inactive); in test [3] it was -0.58 (inactive); in test [4], 0.0608 (inactive); in test [5], -1.35 (inactive); in test [6], -0.0894 (inactive); in test [7], -0.278. Further, the z-score in [8] is 0.0692 (inactive); in test [9], 0.987 (inactive); in test [10], 0.0695; in test [11], -0.164; in test [12] it was -0.898; in test [13] it was 0.214. Besides, the z-score in test [14] is -0.464; in test [15], 0.474; in [16] it was -1.07; in [17], -0.185 (inactive); in [18] it was -0.691; in test [19], -0.993. In addition, the z-score in test [20] was -0.332 (inactive). For the same compound, in test [2], the composite z-score is 0.91.
